# Like-named read-outs stand apart in the source and are kept apart here.
# Experiments:
# [1] = system: CHEK1; conditions: read-out: apparent Kd, n = 1
# [2] = system: ERN1; conditions: read-out: apparent Kd, n = 1
# [3] = compound concentrations:100 nM and 1000 nM (sheet 'Lestaurtinib' of Supplementary Table 1),run:Lestaurtinib_02601_R1,Plate:MR018
# [4] = compound concentrations:100 nM and 1000 nM (sheet 'Lestaurtinib' of Supplementary Table 1),run:Lestaurtinib_02601_R3,Plate:MR018
# [5] = compound concentrations:100 nM and 1000 nM (sheet 'Lestaurtinib' of Supplementary Table 1),run:Lestaurtinib_02606_R1,Plate:MR019
# [6] = compound concentrations:100 nM and 1000 nM (sheet 'Lestaurtinib' of Supplementary Table 1),run:Lestaurtinib_02606_R2,Plate:MR019
# [7] = compound concentrations:100 nM and 1000 nM (sheet 'Lestaurtinib' of Supplementary Table 1),run:Lestaurtinib_02606_R3,Plate:MR019
# [8] = compound concentrations:100 nM and 1000 nM (sheet 'Lestaurtinib' of Supplementary Table 1),run:Lestaurtinib_02624_R2,Plate:MR020
# [9] = compound concentrations:100 nM and 1000 nM (sheet 'Lestaurtinib' of Supplementary Table 1),run:Lestaurtinib_02624_R3,Plate:MR020
# [10] = compound concentrations:100 nM and 1000 nM (sheet 'Lestaurtinib' of Supplementary Table 1),run:Lestaurtinib_02724_R3,Plate:MR021
# [11] = compound concentrations:100 nM and 1000 nM (sheet 'Lestaurtinib' of Supplementary Table 1),run:Lestaurtinib_02741_R1,Plate:MR023
# [12] = compound concentrations:100 nM and 1000 nM (sheet 'Lestaurtinib' of Supplementary Table 1),run:Lestaurtinib_02748_R3,Plate:MR024
substance,measurement,setting,value
Lestaurtinib,potency estimated from few doses,[1]; [3],98 nM
same,potency estimated from few doses,[1]; [4],78.8 nM
same,potency estimated from few doses,[1]; [5],88.5 nM
same,potency estimated from few doses,[1]; [6],74.1 nM
same,potency estimated from few doses,[1]; [7],97 nM
same,potency estimated from few doses,[1]; [8],93 nM
same,potency estimated from few doses,[1]; [9],79 nM
same,potency estimated from few doses,[1]; [10],92 nM
same,potency estimated from few doses,[1]; [11],88 nM
same,potency estimated from few doses,"[1]; compound concentrations:100 nM and 1000 nM (sheet 'Lestaurtinib' of Supplementary Table 1),run:Lestaurtinib_02748_R1,Plate:MR024",69.5 nM
same,potency estimated from few doses,[1]; [12],80.1 nM
same,potency estimated from few doses,"[1]; compound concentrations:100 nM and 1000 nM (sheet 'Lestaurtinib' of Supplementary Table 1),run:Lestaurtinib_02752_R1,Plate:MR025",75.5 nM
same,potency estimated from few doses,"[1]; compound concentrations:100 nM and 1000 nM (sheet 'Lestaurtinib' of Supplementary Table 1),run:Lestaurtinib_02765_R2,Plate:MR026",98.7 nM
same,potency estimated from few doses,"[1]; compound concentrations:100 nM and 1000 nM (sheet 'Lestaurtinib' of Supplementary Table 1),run:Lestaurtinib_02765_R3,Plate:MR026",75.5 nM
same,potency estimated from few doses,"[1]; compound concentrations:100 nM and 1000 nM (sheet 'Lestaurtinib' of Supplementary Table 1),run:Lestaurtinib_02766_R1,Plate:MR027",92 nM
same,potency estimated from few doses,"[1]; compound concentrations:100 nM and 1000 nM (sheet 'Lestaurtinib' of Supplementary Table 1),run:Lestaurtinib_02766_R2,Plate:MR027",71.2 nM
same,potency estimated from few doses,"[1]; compound concentrations:100 nM and 1000 nM (sheet 'Lestaurtinib' of Supplementary Table 1),run:Lestaurtinib_02766_R3,Plate:MR027",82.7 nM
same,potency estimated from few doses,"[1]; compound concentrations:100 nM and 1000 nM (sheet 'Lestaurtinib' of Supplementary Table 1),run:Lestaurtinib_02768_R1,Plate:MR028",82.7 nM
same,potency estimated from few doses,"[1]; compound concentrations:100 nM and 1000 nM (sheet 'Lestaurtinib' of Supplementary Table 1),run:Lestaurtinib_02768_R3,Plate:MR028",86.1 nM
same,potency estimated from few doses,"[1]; compound concentrations:100 nM and 1000 nM (sheet 'Lestaurtinib' of Supplementary Table 1),run:Lestaurtinib_02795_R1,Plate:MR022",89.5 nM
same,potency estimated from few doses,"[1]; compound concentrations:100 nM and 1000 nM (sheet 'Lestaurtinib' of Supplementary Table 1),run:Lestaurtinib_02795_R2,Plate:MR022",80.2 nM
same,potency estimated from few doses,"[1]; compound concentrations:100 nM and 1000 nM (sheet 'Lestaurtinib' of Supplementary Table 1),run:Lestaurtinib_02795_R3,Plate:MR022",211 nM
same,potency estimated from few doses,"[1]; compound concentrations:100 nM and 1000 nM (sheet 'Lestaurtinib' of Supplementary Table 1),run:Lestaurtinib_02802_R1,Plate:MR029",84.3 nM
same,potency estimated from few doses,"[1]; compound concentrations:100 nM and 1000 nM (sheet 'Lestaurtinib' of Supplementary Table 1),run:Lestaurtinib_02802_R2,Plate:MR029",91.6 nM
same,potency estimated from few doses,"[1]; compound concentrations:100 nM and 1000 nM (sheet 'Lestaurtinib' of Supplementary Table 1),run:Lestaurtinib_02802_R3,Plate:MR029",91.6 nM
same,potency estimated from few doses,"[1]; compound concentrations:100 nM and 1000 nM (sheet 'Lestaurtinib' of Supplementary Table 1),run:Lestaurtinib_02896_R1,Plate:MR030",73.7 nM
same,potency estimated from few doses,"[1]; compound concentrations:100 nM and 1000 nM (sheet 'Lestaurtinib' of Supplementary Table 1),run:Lestaurtinib_02896_R2,Plate:MR030",70 nM
same,potency estimated from few doses,"[1]; compound concentrations:100 nM and 1000 nM (sheet 'Lestaurtinib' of Supplementary Table 1),run:Lestaurtinib_02896_R3,Plate:MR030",66.7 nM
same,potency estimated from few doses,"[1]; compound concentrations:100 nM and 1000 nM (sheet 'Lestaurtinib' of Supplementary Table 1),run:Lestaurtinib_03172_R2,Plate:MR031",83.5 nM
same,potency estimated from few doses,"[1]; compound concentrations:100 nM and 1000 nM (sheet 'Lestaurtinib' of Supplementary Table 1),run:Lestaurtinib_03172_R3,Plate:MR031",94.3 nM
same,potency estimated from few doses,"[1]; compound concentrations:100 nM and 1000 nM (sheet 'Lestaurtinib' of Supplementary Table 1),run:Lestaurtinib_03260_R3,Plate:MR033",67.9 nM
same,potency estimated from few doses,"[2]; compound concentrations:100 nM and 1000 nM (sheet 'Lestaurtinib' of Supplementary Table 1),run:Lestaurtinib_02339_R1,Plate:MR001",97.9 nM
same,potency estimated from few doses,"[2]; compound concentrations:100 nM and 1000 nM (sheet 'Lestaurtinib' of Supplementary Table 1),run:Lestaurtinib_02339_R2,Plate:MR001",65.8 nM
same,potency estimated from few doses,"[2]; compound concentrations:100 nM and 1000 nM (sheet 'Lestaurtinib' of Supplementary Table 1),run:Lestaurtinib_02339_R3,Plate:MR001",47 nM
same,potency estimated from few doses,"[2]; compound concentrations:100 nM and 1000 nM (sheet 'Lestaurtinib' of Supplementary Table 1),run:Lestaurtinib_02364_R1,Plate:MR002",75.2 nM
same,potency estimated from few doses,"[2]; compound concentrations:100 nM and 1000 nM (sheet 'Lestaurtinib' of Supplementary Table 1),run:Lestaurtinib_02364_R2,Plate:MR002",58.2 nM
same,potency estimated from few doses,"[2]; compound concentrations:100 nM and 1000 nM (sheet 'Lestaurtinib' of Supplementary Table 1),run:Lestaurtinib_02367_R1,Plate:MR003",83.4 nM
same,potency estimated from few doses,"[2]; compound concentrations:100 nM and 1000 nM (sheet 'Lestaurtinib' of Supplementary Table 1),run:Lestaurtinib_02367_R3,Plate:MR003",76.1 nM
same,potency estimated from few doses,"[2]; compound concentrations:100 nM and 1000 nM (sheet 'Lestaurtinib' of Supplementary Table 1),run:Lestaurtinib_02381_R1,Plate:MR004",44.2 nM
same,potency estimated from few doses,"[2]; compound concentrations:100 nM and 1000 nM (sheet 'Lestaurtinib' of Supplementary Table 1),run:Lestaurtinib_02381_R2,Plate:MR004",58 nM
same,potency estimated from few doses,"[2]; compound concentrations:100 nM and 1000 nM (sheet 'Lestaurtinib' of Supplementary Table 1),run:Lestaurtinib_02407_R1,Plate:MR005",74.7 nM
same,potency estimated from few doses,"[2]; compound concentrations:100 nM and 1000 nM (sheet 'Lestaurtinib' of Supplementary Table 1),run:Lestaurtinib_02407_R3,Plate:MR005",65.8 nM
same,potency estimated from few doses,"[2]; compound concentrations:100 nM and 1000 nM (sheet 'Lestaurtinib' of Supplementary Table 1),run:Lestaurtinib_02422_R1,Plate:MR006",64.3 nM
same,potency estimated from few doses,"[2]; compound concentrations:100 nM and 1000 nM (sheet 'Lestaurtinib' of Supplementary Table 1),run:Lestaurtinib_02422_R2,Plate:MR006",68.1 nM
same,potency estimated from few doses,"[2]; compound concentrations:100 nM and 1000 nM (sheet 'Lestaurtinib' of Supplementary Table 1),run:Lestaurtinib_02422_R3,Plate:MR006",67.9 nM
same,potency estimated from few doses,"[2]; compound concentrations:100 nM and 1000 nM (sheet 'Lestaurtinib' of Supplementary Table 1),run:Lestaurtinib_02438_R1,Plate:MR008",49.4 nM
same,potency estimated from few doses,"[2]; compound concentrations:100 nM and 1000 nM (sheet 'Lestaurtinib' of Supplementary Table 1),run:Lestaurtinib_02438_R2,Plate:MR008",63.9 nM
same,potency estimated from few doses,"[2]; compound concentrations:100 nM and 1000 nM (sheet 'Lestaurtinib' of Supplementary Table 1),run:Lestaurtinib_02438_R3,Plate:MR008",64.3 nM
same,potency estimated from few doses,"[2]; compound concentrations:100 nM and 1000 nM (sheet 'Lestaurtinib' of Supplementary Table 1),run:Lestaurtinib_02443_R1,Plate:MR009",67.3 nM
same,potency estimated from few doses,"[2]; compound concentrations:100 nM and 1000 nM (sheet 'Lestaurtinib' of Supplementary Table 1),run:Lestaurtinib_02443_R2,Plate:MR009",58.1 nM
same,potency estimated from few doses,"[2]; compound concentrations:100 nM and 1000 nM (sheet 'Lestaurtinib' of Supplementary Table 1),run:Lestaurtinib_02443_R3,Plate:MR009",63.3 nM
same,potency estimated from few doses,"[2]; compound concentrations:100 nM and 1000 nM (sheet 'Lestaurtinib' of Supplementary Table 1),run:Lestaurtinib_02473_R1,Plate:MR010",52.6 nM
same,potency estimated from few doses,"[2]; compound concentrations:100 nM and 1000 nM (sheet 'Lestaurtinib' of Supplementary Table 1),run:Lestaurtinib_02473_R2,Plate:MR010",60.5 nM
same,potency estimated from few doses,"[2]; compound concentrations:100 nM and 1000 nM (sheet 'Lestaurtinib' of Supplementary Table 1),run:Lestaurtinib_02473_R3,Plate:MR010",69.9 nM
same,potency estimated from few doses,"[2]; compound concentrations:100 nM and 1000 nM (sheet 'Lestaurtinib' of Supplementary Table 1),run:Lestaurtinib_02482_R3,Plate:MR011",54.1 nM
same,potency estimated from few doses,"[2]; compound concentrations:100 nM and 1000 nM (sheet 'Lestaurtinib' of Supplementary Table 1),run:Lestaurtinib_02487_R1,Plate:MR012",58.2 nM
same,potency estimated from few doses,"[2]; compound concentrations:100 nM and 1000 nM (sheet 'Lestaurtinib' of Supplementary Table 1),run:Lestaurtinib_02496_R1,Plate:MR013",79.9 nM
same,potency estimated from few doses,"[2]; compound concentrations:100 nM and 1000 nM (sheet 'Lestaurtinib' of Supplementary Table 1),run:Lestaurtinib_02496_R2,Plate:MR013",82.7 nM
same,potency estimated from few doses,"[2]; compound concentrations:100 nM and 1000 nM (sheet 'Lestaurtinib' of Supplementary Table 1),run:Lestaurtinib_02496_R3,Plate:MR013",62.6 nM
same,potency estimated from few doses,"[2]; compound concentrations:100 nM and 1000 nM (sheet 'Lestaurtinib' of Supplementary Table 1),run:Lestaurtinib_02566_R2,Plate:MR014",99.9 nM
same,potency estimated from few doses,"[2]; compound concentrations:100 nM and 1000 nM (sheet 'Lestaurtinib' of Supplementary Table 1),run:Lestaurtinib_02572_R2,Plate:MR015",67.3 nM
same,potency estimated from few doses,"[2]; compound concentrations:100 nM and 1000 nM (sheet 'Lestaurtinib' of Supplementary Table 1),run:Lestaurtinib_02577_R1,Plate:MR016",81.4 nM
same,potency estimated from few doses,"[2]; compound concentrations:100 nM and 1000 nM (sheet 'Lestaurtinib' of Supplementary Table 1),run:Lestaurtinib_02577_R2,Plate:MR016",61.5 nM
same,potency estimated from few doses,"[2]; compound concentrations:100 nM and 1000 nM (sheet 'Lestaurtinib' of Supplementary Table 1),run:Lestaurtinib_02577_R3,Plate:MR016",56.2 nM
same,potency estimated from few doses,"[2]; compound concentrations:100 nM and 1000 nM (sheet 'Lestaurtinib' of Supplementary Table 1),run:Lestaurtinib_02584_R1,Plate:MR017",49.6 nM
same,potency estimated from few doses,"[2]; compound concentrations:100 nM and 1000 nM (sheet 'Lestaurtinib' of Supplementary Table 1),run:Lestaurtinib_02584_R2,Plate:MR017",50.5 nM
same,potency estimated from few doses,"[2]; compound concentrations:100 nM and 1000 nM (sheet 'Lestaurtinib' of Supplementary Table 1),run:Lestaurtinib_02584_R3,Plate:MR017",79.4 nM
same,potency estimated from few doses,[2]; [3],73.5 nM
same,potency estimated from few doses,"[2]; compound concentrations:100 nM and 1000 nM (sheet 'Lestaurtinib' of Supplementary Table 1),run:Lestaurtinib_02601_R2,Plate:MR018",93.1 nM
same,potency estimated from few doses,[2]; [4],63.8 nM
same,potency estimated from few doses,[2]; [5],79.4 nM
same,potency estimated from few doses,[2]; [6],83.8 nM
same,potency estimated from few doses,[2]; [7],87.5 nM
same,potency estimated from few doses,"[2]; compound concentrations:100 nM and 1000 nM (sheet 'Lestaurtinib' of Supplementary Table 1),run:Lestaurtinib_02624_R1,Plate:MR020",87.4 nM
same,potency estimated from few doses,[2]; [8],94.5 nM
same,potency estimated from few doses,[2]; [9],93.4 nM
same,potency estimated from few doses,"[2]; compound concentrations:100 nM and 1000 nM (sheet 'Lestaurtinib' of Supplementary Table 1),run:Lestaurtinib_02724_R1,Plate:MR021",90.7 nM
same,potency estimated from few doses,"[2]; compound concentrations:100 nM and 1000 nM (sheet 'Lestaurtinib' of Supplementary Table 1),run:Lestaurtinib_02724_R2,Plate:MR021",92.1 nM
same,potency estimated from few doses,[2]; [10],78.5 nM
same,potency estimated from few doses,[2]; [11],83.9 nM
same,potency estimated from few doses,"[2]; compound concentrations:100 nM and 1000 nM (sheet 'Lestaurtinib' of Supplementary Table 1),run:Lestaurtinib_02741_R2,Plate:MR023",80 nM
same,potency estimated from few doses,"[2]; compound concentrations:100 nM and 1000 nM (sheet 'Lestaurtinib' of Supplementary Table 1),run:Lestaurtinib_02741_R3,Plate:MR023",69.3 nM
same,potency estimated from few doses,[2]; [12],74.4 nM
same,potency estimated from few doses,"[2]; compound concentrations:100 nM and 1000 nM (sheet 'Lestaurtinib' of Supplementary Table 1),run:Lestaurtinib_02752_R2,Plate:MR025",57.7 nM
